Compound activity from PubChem.
CBFb RUNX1 block = CBF-beta/RUNX1 interaction disruption. Q01196+Q13951. AlphaScreen CBFb-His/RUNX1-biotin binding, biochemical. Potency, µM (series often up to 59.8 µM), actives largely listed as inhibitors. 230,000 tested, under 10 active. AID 1477; active = well fitted curve in the direction sought with a large enough effect; inconclusive = small, poorly fitted or top-dose-only effect, or another doubt; inactive = no such curve, though single readings can be large; an effect the other way counts as inactive or inconclusive
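His-tagged CBF-beta and biotinylated RUNX1 (30 nM each) were premixed 20 min at room temperature, exposed to compound for 15 min, then given nickel-chelate and streptavidin AlphaScreen beads (50 ng each). After 90 min, AlphaScreen signal was read.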
HttQ103 aggreg = mutant huntingtin aggregation inhibition | PC12 HttQ103-GFP aggregates, Acumen cytometry, 40 h | Potency, µM (highest dose often 46.1 µM), most hits filed as inhibitors | 220,000 tested, 1.1% active | AID 1688; active = well fitted curve in the direction sought with a large enough effect; inconclusive = small, poorly fitted or top-dose-only effect, or another doubt; inactive = no such curve, though single readings can be large; an effect the other way counts as inactive or inconclusive; note: nearly all actives have a fitted effect of over 60% in size
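Using laser scanning cytometry, GFP-positive aggregates were counted after lysis of PC12 cells induced with 100 nM tebufenozide to express HTT exon 1 Q103–GFP. Compounds were tested in titration.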
JMJD2E inh = blocks human JMJD2E demethylase activity. B2RXH2. 230,000 tested, 1.6% active. JMJD2E catalytic domain, FDH-coupled NADH fluorescence (FDH is formaldehyde dehydrogenase). Potency, µM (doses to about 57.1 µM), hits mostly inhibitors; note: nearly all actives have a fitted effect of over 50% in size
Target sequence (B2RXH2 1-337 limits assumed): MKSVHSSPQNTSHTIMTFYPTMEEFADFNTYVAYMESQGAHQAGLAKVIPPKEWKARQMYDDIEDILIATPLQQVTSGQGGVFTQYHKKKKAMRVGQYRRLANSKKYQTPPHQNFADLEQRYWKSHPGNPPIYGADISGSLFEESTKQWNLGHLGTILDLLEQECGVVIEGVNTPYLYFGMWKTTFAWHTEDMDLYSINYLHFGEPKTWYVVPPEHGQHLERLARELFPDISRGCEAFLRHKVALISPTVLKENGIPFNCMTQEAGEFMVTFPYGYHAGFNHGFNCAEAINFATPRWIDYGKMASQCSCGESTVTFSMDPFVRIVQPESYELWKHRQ
ALDH1A1 block = blocks purified human ALDH1A1 activity | P00352 | Purified ALDH1A1, NADH fluorescence, propionaldehyde substrate | Potency, µM (top dose mostly 75.3 µM), usual class: inhibitors | 220,000 tested, 7.3% active | AID 1030
HPGD block = blocks human HPGD enzyme activity; P15428; purified HPGD, NADH fluorescence kinetic, PGE2 substrate; Potency, µM, usual class: inhibitors; 150,000 tested, 4.3% active; AID 894
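NADH formation kinetics: reaction with 30 uM PGE2 and 1 mM NAD+ (final), 20 nM enzyme, Tris-HCl pH 8 with Tween 20, after 15 min compound preincubation at room temperature. Fluorescence change, last versus first of five reads.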
HTT cytoprotect = protects HTT-Q103 PC12 cells, measured by ATP; PC12 HTT-Q103 induced, cytoprotection, ATP luminescence, 40 h; Potency, µM (top dose mostly 56.4 µM), actives largely listed as activators; 230,000 tested, 0.14% active; AID 1471; active = well fitted curve in the direction sought with a large enough effect; inconclusive = small, poorly fitted or top-dose-only effect, or another doubt; inactive = no such curve, though single readings can be large; an effect the other way counts as inactive or inconclusive; note: nearly all actives have a fitted effect of over 45% in size
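Stable PC12 Q103-GFP cells in serum-supplemented, phenol red-free DMEM; induction by tebufenozide at 100 nM final; compound dose series; cell viability quantified luminescently from ATP.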
Of the large screens only hits and unclear results are named; the others gave an inactive call. A selection: hits, their analogues and other compounds. The true share with any hit is near 9.8%. Unless noted, calls come from the whole dose curve; as a rule, active = well fitted inhibition curve with a large enough effect (not every such curve was filed as active); inconclusive = small, poorly fitted or top-dose-only effect, or another doubt; inactive = no such curve, though single readings can be large or run the other way.

Nc1c(C(=O)N/N=C/c2ccc([N+](=O)[O-])cc2)sc2nnc(-c3ccccc3)c(-c3ccccc3)c12	none (no result: ALDH1A1 block, HPGD block)
CN(c1ccccc1)S(=O)(=O)c1ccc(NC(=O)c2cccs2)cc1	none (no result: HPGD block)
Cc1c(C(=O)N2CCCC(C)C2)sc2ncnc(N3CCCCC3C)c12 (stereo unspecified)	ALDH1A1 block 13µM (no result: HPGD block)
COc1ccc(OC)c(C2CC(=O)N3CN(c4ccccc4F)CSC3=C2C#N)c1 (stereo unspecified)	CBFb RUNX1 block inconclusive, JMJD2E inh 2.2µM, ALDH1A1 block 4µM, HPGD block 25µM
COc1ccc(C(C)=O)cc1COC(=O)CNC(=O)c1ccc(F)cc1	ALDH1A1 block inconclusive, HPGD block inconclusive
CC1CCCc2sc3ncn(N)c(=N)c3c21 (stereo unspecified)	HttQ103 aggreg 1.41µM (no result: HPGD block)
Clc1ccc(OCc2nn3c(-c4ccccc4)nnc3s2)c(Cl)c1	ALDH1A1 block inconclusive, HPGD block inconclusive
COc1ccc2[nH]cc(/C=C/C(=O)c3ccccc3)c2c1	ALDH1A1 block inconclusive (no result: HPGD block)
O=C(N/N=C/c1sc(=O)n(-c2ccccc2)c1Cl)c1ccccc1	JMJD2E inh inconclusive, ALDH1A1 block 15.8µM
Cc1ccc(NC(=O)c2cc3c(s2)CCC3)cc1S(=O)(=O)N1CCOCC1	HttQ103 aggreg inconclusive, ALDH1A1 block 1.1µM
CC1(C)CC2CC(C)(CN2C(=O)c2ccc([N+](=O)[O-])cc2[N+](=O)[O-])C1 (stereo unspecified)	none (no result: HPGD block)
O=C(O)c1ccc2c(c1)C(=O)N(Cc1ccccc1)C2=O	HPGD block 14µM
Cn1c(=O)[nH]c(=O)c2c1nc(N1CCCCC1)n2C/C=N/Nc1ccc(C(=O)O)cc1	none (no result: ALDH1A1 block, HPGD block)
C=C(C)CNC(=S)Nc1sc2c(c1C(=O)OCC)CC(C)(C)OC2	ALDH1A1 block 13µM (no result: HPGD block)
CCOc1cc(C=O)ccc1OCC(=O)NC(C)(C)C	ALDH1A1 block inconclusive (no result: HPGD block)
O=C(/C=C/c1ccc([N+](=O)[O-])cc1)Nc1ncc([N+](=O)[O-])s1	HttQ103 aggreg inconclusive, ALDH1A1 block inconclusive (no result: HPGD block)
O=C(O)CC[C@]1(C(=O)O)CCC(=O)c2ccccc21	none (no result: CBFb RUNX1 block, HttQ103 aggreg, JMJD2E inh)
O=C(COC(=O)/C=C/c1ccco1)NCc1ccco1	CBFb RUNX1 block inconclusive (no result: HPGD block)
COc1ccc(CN2CCN(Cc3nc4ccccc4s3)CC2CCO)c(C)c1C (stereo unspecified)	ALDH1A1 block inconclusive (no result: HPGD block)
CSc1nnc(CNS(=O)(=O)c2ccc(Cl)cc2)n1C	none (no result: HPGD block)
COc1cccc(NC(=O)N2CCCC2)c1	HttQ103 aggreg inconclusive (no result: HPGD block)
CCCOc1cccc(C(=O)NC(=S)Nc2ccc(N3CCN(C)CC3)cc2)c1	ALDH1A1 block inconclusive (no result: HPGD block)
Cn1c(=O)oc2cc(S(=O)(=O)Nc3ccc4c(c3)OCCO4)ccc21	HttQ103 aggreg 35µM, HPGD block inconclusive
CCCCn1c(CCC)nc([N+](=O)[O-])c1Sc1ccc(Cl)cn1	ALDH1A1 block 7.08µM
N#C[C@H]1CN[C@H](N)N[C@@H]1N	none (no result: CBFb RUNX1 block, HttQ103 aggreg, JMJD2E inh)
Cn1cnc([N+](=O)[O-])c1Sc1nc2ccccc2[nH]1	ALDH1A1 block 20µM (no result: HPGD block)
CCCCNS(=O)(=O)c1ccc2nc(SCC(=O)c3ccccc3OC)[nH]c2c1	ALDH1A1 block inconclusive, HPGD block 28µM
Cn1cc([N+](=O)[O-])c(C(=O)Nc2ccn(Cc3c(F)c(F)cc(F)c3F)n2)n1	HTT cytoprotect 10µM (no result: HttQ103 aggreg)
CCCN1CCN(C(=O)CN2C(=O)CC(C)(C)S(=O)(=O)c3ccccc32)CC1	none
COc1cccc(OCCCOc2ccc([N+](=O)[O-])cc2Cl)c1	HPGD block 18µM
CS(=O)(=O)Nc1cccc(-c2cncnc2-n2ccnc2)c1	ALDH1A1 block inconclusive (no result: CBFb RUNX1 block, HttQ103 aggreg, JMJD2E inh, HPGD block)
CCOc1ccc(N2C(=O)CC(N3CCOCC3)C2=O)cc1 (stereo unspecified)	ALDH1A1 block inconclusive
O=C(Sc1cccc2cccnc12)c1ccc(F)cc1	HttQ103 aggreg 10µM, JMJD2E inh inconclusive, ALDH1A1 block inconclusive (no result: CBFb RUNX1 block, HPGD block)
Cn1c(=S)c2[nH]c(SCc3cccnc3)nc2n(C)c1=O	ALDH1A1 block inconclusive, HPGD block 4µM (no result: CBFb RUNX1 block, HttQ103 aggreg, JMJD2E inh)
COc1cccc(NC(=O)CSc2nc3ccccc3c(=O)n2CCCC(=O)N2CCCC2)c1	ALDH1A1 block inconclusive, HPGD block 28µM
Cc1cc(C)c(-c2noc(C(=O)OC(C)(C)C)c2C(=O)OC(C)(C)C)c(C)c1	none
CNC(=S)NNC(=O)c1ccccc1F	ALDH1A1 block inconclusive (no result: HPGD block)
